Compound activity (PubChem)
The list is not random: actives were taken first. Their share in the collection is about 3.2%.
aDG glyco up: alpha-DG glycosylation activation; activation, % at 10 µM; Pro5-aDG cells, alpha-DG glycosylation AlphaScreen (IIH6); 0% Pro5, 100% B10-LARGE cell signal; actives 0.22% (n = 360,000); AID 624168;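 active = activation of at least 8% versus controls, or a plate z-score of at least 8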;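 note: Pro5 are CHO cells carrying HIG-tagged alpha-DG that lacks glycosylation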
PfG6PD inh: PfG6PD (Plasmodium falciparum) enzyme inhibition. PfGluPho enzyme, NADPH resazurin-diaphorase fluorescence. inhibition, % at 20 µM. actives 0.78% (n = 350,000). AID 504690;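 active = inhibition reaching at least a set limit at 20 µM in the primary screen, cut at about 59% in these data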
FAS TE block: inhibitors of human fatty acid synthase thioesterase domain. AID 602261. actives 0.67% (n = 360,000). inhibition, % at 15 µM. P49327. recombinant FAS-TE, OMFH fluorogenic substrate, fluorescence endpoint;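 active = compounds whose normalised, plate-corrected inhibition of enzyme fluorescence in the single-dose primary screen is 50% or more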
H9c2 protect: protects H9c2 cardiomyocytes from peroxide injury; actives 0.63% (n = 360,000); H2O2 injury protection, ATPLite, 2 h; AID 588492; protection from H2O2 cell death, % at 20 µM;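 active = compounds giving at least 50% protection of heart cells from peroxide-induced death in the single-dose screen, raw or plate-pattern-corrected value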
CRFR2-BP antag: antagonists of CRF-binding protein/CRF-R2 receptor complex. actives 0.59% (n = 350,000). HEK293 CRF-R2/CRF-BP, CRF-induced calcium fluorescence. inhibition, % at 11.8 µM;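 active = inhibition of the ligand-induced calcium signal above about 50% at the single tested concentration, limit read from the data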
CRFR2-BP ag: agonists of human CRF-binding protein/CRF-R2 receptor complex | HEK293 CRF-R2/CRF-BP, calcium dye fluorescence (FLIPR); percent of saturating CRF peptide response | activation, % at 13.2 µM | actives 0.46% (n = 350,000) | AID 588473;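 active = activation of at least 50%, plus an integration ratio under a set limit after plate pattern correction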
A number is an active result; i = inactive; nt = no result shown.

SMILES	aDG glyco up	PfG6PD inh	FAS TE block	H9c2 protect	CRFR2-BP antag	CRFR2-BP ag
CCN(c1ccc(NS(=O)(=O)c2cc(Cl)ccc2Cl)cc1)C(C)C	i	i	i	i	54.7	i
N[C@@H](C(=O)N[C@@H]1C(=O)N2C(C(=O)O)=C(Cl)CS[C@H]12)c1ccccc1	i	i	i	i	i	i
Cc1ccc2nc(CSc3nc(C)cc(C)c3C#N)[nH]c2c1	i	i	78	i	i	i
Cc1ccc([N+](=O)[O-])cc1Nc1nc(N2CCCC2)nc(N2CCCC2)n1	i	i	i	i	i	i
COC(=O)C(CC(=O)c1cccc(OC)c1)c1ccc(F)cc1 (stereo unspecified)	i	i	i	i	54.8	i
Cc1cc(=O)oc2cc(OCC(=O)N3CCN(C(=O)C4COc5ccccc5O4)CC3)ccc12 (stereo unspecified)	i	i	i	i	i	i
Cc1ccc(C(=O)N/N=C\c2ccccn2)cn1	i	i	i	i	113.4	i
Cc1ccc(C)n1CCN1CCN(C(=O)CC#N)CC1	i	i	i	i	i	i
CN(C)c1ccc(C(=O)Nc2nnc(-c3ccc(Cl)cc3)o2)cc1	i	i	i	53	i	i
O=C(CSc1nc(-c2cccs2)cc(C(F)(F)F)n1)NCCCN1CCOCC1	i	i	i	i	i	i
CCOC(=O)c1c(C)[nH]c(C(=O)COC(=O)/C=C/c2ccc(OCC#N)c(OC)c2)c1C	i	i	i	i	i	i
CCN(CC)C(=O)c1c[nH]c2ccc(S(=O)(=O)Nc3cc(C)cc(C)c3)cc2c1=O	i	i	i	i	i	125.4
CC(=O)Nc1nnc(SCC(=O)NC(C)(C)C)s1	i	i	i	i	i	i
O=C(c1ccncc1)N(c1ccc2oc3c(c2c1)CCCC3)S(=O)(=O)c1cccc([N+](=O)[O-])c1	i	i	i	i	i	i
COc1ccc(-c2csc(NC(=O)CSc3nc(SC)ns3)n2)cc1	i	i	i	i	85.3	i
N#Cc1nnn(-c2ccc(Cl)cc2)c1N	i	i	i	i	i	i
CCC(C)NC(=O)c1ccc2nc(-c3ccc(OC)c(OC)c3)c(-c3ccc(OC)c(OC)c3)nc2c1 (stereo unspecified)	i	i	i	71	i	i
CC(C)(C)NC(=O)c1cccc(NC(=O)c2ccc(NC(=O)c3ccco3)cc2)c1	i	i	i	74	i	i
COc1ccc(C)cc1Nc1n[n+](-c2ccccc2)c(-c2ccc(OC)c(OC)c2OC)s1	i	i	i	i	i	i
CCCc1cc(=O)oc2cc(OC(=O)CN3C(=O)NC4(CCCC4)C3=O)ccc12	i	i	i	61.1	i	i
COc1cc2ccccc2cc1C(=O)NNC(=O)c1ccccc1O	i	nt	i	51.6	nt	nt
CCCS(=O)(=O)NC(=O)C1(C)CCN(C(=O)COc2ccccc2)C1 (stereo unspecified)	i	nt	i	i	nt	nt
NC(=O)c1ccccc1NC(=O)c1ccccc1Cl	i	i	i	i	i	i
CCC[C@H](N[C@@H](C)C(=O)N1[C@H](C(=O)O)C[C@@H]2CCCC[C@@H]21)C(=O)OCC	i	i	i	i	i	i
CC(NCCC1(Cc2ccccc2Cl)CCOC(C)(C)C1)c1cccs1 (stereo unspecified)	i	i	i	i	i	i
SMILES	aDG glyco up	PfG6PD inh	FAS TE block	H9c2 protect	CRFR2-BP antag	CRFR2-BP ag
CCN1C(=O)C2C(c3ccccc3F)NC(Cc3ccc(O)cc3)(C(=O)OC)C2C1=O (stereo unspecified)	i	i	i	i	i	i
Cc1cc(C)n(-c2ccc3cccc(NS(C)(=O)=O)c3n2)n1	i	i	i	88.3	i	i
Nc1ccc(-c2nc3ccc([N+](=O)[O-])cc3[nH]2)cc1	i	i	i	i	i	i
Cc1onc(-c2ccccc2)c1C(=O)NNC(=S)NC(=O)c1ccc(Cl)cc1Cl	i	i	i	i	i	217
CCN(CC)c1ccc(/C=C(\C#N)C(N)=O)cc1	i	i	i	i	i	i
COc1ccc(/C=C/c2c([N+](=O)[O-])c(=O)n(C)c(=O)n2C)cc1O	i	i	i	i	52.1	i
O=C(CCc1nnc(CCc2c[nH]c3ccccc23)o1)NC1CCC1	i	i	i	i	i	i
CCN1/C(=C/C=C/c2oc3ccc(-c4ccccc4)cc3[n+]2CC)Oc2ccc(-c3ccccc3)cc21	i	i	i	i	i	227.4
Cc1cc2c(cc1C)NC(c1c(C)n(C)n(-c3ccccc3)c1=O)C1=C(CC(C)(C)CC1=O)N2 (stereo unspecified)	i	i	i	i	i	62.7
O=C(NCc1cccnc1)NC1(C(F)(F)F)Oc2ccc(Cl)cc2O1 (stereo unspecified)	i	i	i	57.5	i	i
N#Cc1ccccc1Cn1c(=O)n(Cc2ccc(C(=O)NCc3ccco3)cc2)c(=O)c2sccc21	i	i	i	i	i	i
CC(=O)N=c1c(C#N)cc2c(=O)n3ccccc3nc2n1Cc1ccccc1	i	i	54	i	i	i
Cc1nc(C)c(C(=O)NCc2ccc(Cl)cc2)o1	i	i	i	i	i	i
COc1ccccc1NC(=O)CSc1nnc(CNC(=O)c2ccco2)o1	i	i	i	i	66.1	i
O=C(Nc1ccccc1C(=O)Nc1nnc(C(F)(F)F)s1)c1ccccc1Cl	i	i	i	i	50.2	i
Cn1c(NCc2ccco2)nc2c1c(=O)n(Cc1ccc(Cl)cc1)c(=O)n2C	i	i	i	51	i	i
CCOC(=O)c1cn[nH]c1NC(=S)Nc1ccc(Cl)cc1	i	i	i	i	94.4	i
O=[N+]([O-])c1cccc(NNS(=O)(=O)c2ccccc2F)c1	i	i	i	i	i	i
COc1ccc(-c2cc(=O)oc3c(O)c(O)ccc23)cc1	i	i	i	63	i	i
COc1ccc(NC(=O)CC(c2ccc(F)cc2)c2ccc(OC)cc2)cc1 (stereo unspecified)	i	i	i	i	i	i
CC(=O)Nc1ccc(S(=O)(=O)N(CC(=O)NCC2CCCO2)Cc2ccccc2Cl)cc1 (stereo unspecified)	i	i	i	i	i	i
CN(C(=O)COC(=O)CCc1c[nH]c2ccccc12)c1ccccc1	i	i	i	i	i	i
CC(C)CN1CCN(Cc2cccc3nccnc23)CC1CCO (stereo unspecified)	i	i	i	i	74	i
O=C(CSc1nc(-c2ccco2)cc(C(F)(F)F)n1)NCCCN1CCOCC1	i	i	i	i	51	i
CSCC[C@H](NC(=O)OC(C)(C)C)C(=O)N/N=C/c1cccc2cccnc12	i	i	i	51.8	i	i
SMILES	aDG glyco up	PfG6PD inh	FAS TE block	H9c2 protect	CRFR2-BP antag	CRFR2-BP ag
Cc1ccc(-c2n[nH]c(=S)n2C)cc1	i	i	i	i	i	i
CC1=CC(C)(C(Cl)(Cl)Cl)C(C)=CC1=NO (stereo unspecified)	i	i	i	i	57	i
CC1CCN(CC(=O)N2c3ccccc3CC2C)CC1 (stereo unspecified)	i	i	i	i	i	i
CCc1ccccc1NC(=O)CN(C)C(=O)CSc1nn(-c2ccc(F)cc2)c(=S)s1	i	i	i	i	i	i
O=CNc1cc(-c2ccc(C(=O)NC3CC3)cc2)cn2c(-c3ccccc3)cnc12	i	nt	i	72.4	nt	nt
COc1cccc(NC(=S)N2CCN(S(=O)(=O)c3ccc(F)cc3)CC2)c1	i	i	i	i	i	i
CCOC(=O)CC(NC(=O)c1cc2cccc(OC)c2oc1=O)c1ccc(OC)cc1 (stereo unspecified)	i	i	i	i	i	i
